Laboratory results from the supplement of paper PMC6089552.
In all, about 3,200 compounds went through this assay and about 300 (9.4%) showed activity. Shown is part of a subset that was picked to be rich in actives.

Tested on: A673/TR/shEF
Test: cell viability (LOESS-normalised, relative to median of negative controls) (log2 ratio); higher = more viable cells (less compound effect), active = hit call of the paper (over 3 MAD below the median)
Conditions: treatment time: 72 h
Procedure, shortened: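 Viability of A673/TR/shEF Ewing sarcoma cells was determined by CellTiter-Glo luminescence. The cells, at 1,500 per well in 384-well plates, were grown with or without doxycycline from 24 h before compound addition to switch on EWS-FLI1 shRNA knockdown, then exposed for three days to library compounds at two or more concentrations or to DMSO controls. Signals were LOESS-corrected plate by plate, normalised to the negative-control median and log2-transformed.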

[1] = 0.25 µM, library screen: screen1, EWS-FLI1 expression: high (no doxycycline)
[2] = 0.25 µM, library screen: screen1, EWS-FLI1 expression: low (doxycycline-induced shRNA knockdown)
[3] = 2.5 µM, library screen: screen1, EWS-FLI1 expression: high (no doxycycline)
[4] = 2.5 µM, library screen: screen1, EWS-FLI1 expression: low (doxycycline-induced shRNA knockdown)
[5] = 0.25 µM, library screen: screen2, EWS-FLI1 expression: high (no doxycycline)
[6] = 0.25 µM, library screen: screen2, EWS-FLI1 expression: low (doxycycline-induced shRNA knockdown)
[7] = 2.5 µM, library screen: screen2, EWS-FLI1 expression: high (no doxycycline)
[8] = 2.5 µM, library screen: screen2, EWS-FLI1 expression: low (doxycycline-induced shRNA knockdown)
[9] = 0.103 µM, library screen: screen3, EWS-FLI1 expression: high (no doxycycline)
[10] = 0.103 µM, library screen: screen3, EWS-FLI1 expression: low (doxycycline-induced shRNA knockdown)
[11] = 0.308 µM, library screen: screen3, EWS-FLI1 expression: high (no doxycycline)
[12] = 0.308 µM, library screen: screen3, EWS-FLI1 expression: low (doxycycline-induced shRNA knockdown)
[13] = 0.926 µM, library screen: screen3, EWS-FLI1 expression: high (no doxycycline)
[14] = 0.926 µM, library screen: screen3, EWS-FLI1 expression: low (doxycycline-induced shRNA knockdown)
[15] = 2.8 µM, library screen: screen3, EWS-FLI1 expression: high (no doxycycline)
[16] = 2.8 µM, library screen: screen3, EWS-FLI1 expression: low (doxycycline-induced shRNA knockdown)
[17] = 8.3 µM, library screen: screen3, EWS-FLI1 expression: high (no doxycycline)
[18] = 8.3 µM, library screen: screen3, EWS-FLI1 expression: low (doxycycline-induced shRNA knockdown)
[19] = 25 µM, library screen: screen3, EWS-FLI1 expression: high (no doxycycline)
[20] = 25 µM, library screen: screen3, EWS-FLI1 expression: low (doxycycline-induced shRNA knockdown)

Measured: cell viability (log2)

CC(=O)N[C@@H]1[C@@H](O)[C@H](O)[C@@H](CO)O[C@H]1O
inactive: [1] 0.0385 | [2] 0.0648 | [3] 0.0809 | [4] 0.0429

CC(C)CC1NC(=O)C(Cc2ccccc2)NC(=O)C(CCN)NC(=O)C(NC(=O)C(CCN)NC(=O)C(CCO)NC(=O)C(CCN)NC=O)CCNC(=O)C(CCO)NC(=O)C(CCN)NC(=O)C(CCN)NC1=O.COc1cc(Cc2cnc(N)nc2N)cc(OC)c1OC (stereo not given)
inactive: [1] 0.0686 | [2] 0.0873 | [3] 0.182 | [4] 0.054

Cc1ccccc1N1CCN(S(=O)(=O)C[C@]23CCC(CC2NC(=O)[C@@H](N)CCS(C)(=O)=O)C3(C)C)CC1 (stereo not given in full)
inactive: [5] 0.163 | [6] 0.172 | [7] 0.18 | [8] 0.0913

CC(C)=CCCC1(C)C=Cc2c(O)c3c(c(CC=C(C)C)c2O1)OC12C(=CCCC1C(C)(C)OC2(CC=C(C)C(=O)O)C(=O)O)C3=O (stereo not given)
inactive: [1] 0.0468 | [2] -0.0618 | [3] 0.121 | [4] 0.0265

CN(C)C(=O)/N=N/C(=O)N(C)C
inactive: [5] 0.0755 | [6] 0.0201 | [7] 0.21 | [8] 0.117

Cc1cnc(C(=O)NCCc2ccc(S(=O)(=O)NC(=O)NC3CCCCC3)cc2)cn1
inactive: [9] 0.103 | [10] 0.0573 | [5] 0.139 | [6] -0.00978 | [11] 0.195 | [12] 0.0857 | [13] 0.143 | [14] 0.063 | [7] 0.155 | [8] 0.035 | [15] 0.0953 | [16] 0.0849 | [17] 0.13 | [18] 0.0833 | [19] 0.172 | [20] 0.135

COc1ccc(Cl)cc1C(=O)NCCc1ccc(S(=O)(=O)NC(=O)NC2CCCCC2)cc1
inactive: [9] 0.115 | [10] 0.0621 | [1] 0.0607 | [2] 0.0399 | [5] 0.171 | [6] 0.0382 | [11] 0.175 | [12] 0.0954 | [13] 0.104 | [14] 0.103 | [3] 0.0749 | [4] 0.0806 | [7] 0.0699 | [8] 0.0189 | [15] 0.125 | [16] 0.0778 | [17] 0.113 | [18] 0.0685 | [19] 0.0907 | [20] 0.0579

CCC1=C(C)CN(C(=O)NCCc2ccc(S(=O)(=O)NC(=O)NC3CCC(C)CC3)cc2)C1=O (stereo not given)
inactive: [9] 0.065 | [10] 0.0619 | [11] -0.018 | [12] 0.0454 | [13] -0.0554 | [14] -0.00949 | [15] 0.0264 | [16] -0.0201 | [17] -0.0146 | [18] -0.0784
active: [19] -0.481 | [20] -0.408

CC1(C)[C@@H](O[C@@H]2O[C@H](C(=O)O)[C@@H](O)[C@H](O)[C@H]2O[C@@H]2O[C@H](C(=O)O)[C@@H](O)[C@H](O)[C@H]2O)CC[C@]2(C)[C@H]3C(=O)C=C4[C@@H]5C[C@@](C)(C(=O)O)CC[C@]5(C)CC[C@@]4(C)[C@]3(C)CC[C@@H]12
inactive: [1] 0.061 | [2] 0.0758 | [3] 0.126 | [4] 0.123

NC[C@@H]1O[C@H](O[C@@H]2[C@@H](CO)OC(O[C@H]3C(O[C@H]4O[C@H](CO)[C@@H](O)[C@H](O)[C@H]4N)[C@@H](N)C[C@@H](N)[C@@H]3O)[C@@H]2O)[C@H](N)[C@@H](O)[C@@H]1O (stereo not given in full)
inactive: [1] 0.0774 | [2] 0.116 | [5] 0.171 | [6] 0.0601 | [3] 0.0937 | [4] 0.0802 | [7] 0.19 | [8] 0.0499

COc1ccc(OC)c(CN2CCN(Cc3ccc(F)cc3)CC2)c1
inactive: [1] 0.102 | [2] 0.0528 | [3] 0.106 | [4] -0.00941

CN1CCN(CCOc2cc(OC3CCOCC3)c3c(Nc4c(Cl)ccc5c4OCO5)ncnc3c2)CC1
active: [17] -0.339 | [18] -0.15 | [19] -0.476 | [20] -0.808
inactive: [9] 0.0216 | [10] 0.122 | [11] -0.0387 | [12] 0.0239 | [13] -0.075 | [14] 0.0267 | [15] -0.153 | [16] -0.0864

C[C@@H]1O[C@H](OC[C@H]2O[C@@H](Oc3c(-c4ccc(O)c(O)c4)oc4cc(O)cc(O)c4c3=O)[C@H](O)[C@@H](O)[C@@H]2O)[C@H](O)[C@H](O)[C@H]1O
inactive: [1] -0.0111 | [2] 0.0513 | [3] 0.125 | [4] 0.094

C[C@H](CCC(=O)O)[C@H]1CC[C@H]2[C@@H]3C(O)CC4=CC(=O)CC[C@]4(C)[C@H]3CC[C@]12C (stereo not given in full)
inactive: [1] 0.0418 | [2] -0.00533 | [3] 0.162 | [4] -0.0526

C[n+]1c2cc(N)ccc2cc2ccc(N)cc21
active: [7] -0.404 | 25 µM, library screen: screen2, EWS-FLI1 expression: high (no doxycycline) -4.23 | 25 µM, library screen: screen2, EWS-FLI1 expression: low (doxycycline-induced shRNA knockdown) -2.18
inactive: 0.025 µM, library screen: screen2, EWS-FLI1 expression: high (no doxycycline) 0.0847 | 0.025 µM, library screen: screen2, EWS-FLI1 expression: low (doxycycline-induced shRNA knockdown) 0.099 | [1] 0.0872 | [2] 0.141 | [5] 0.0533 | [6] 0.0413 | [3] 0.0728 | [4] 0.101 | [8] -0.0252

CCCCN1CCC(COC(=O)c2cc(Cl)c(N)c3c2OCCO3)CC1
active: [5] -0.151
inactive: [6] -0.0248 | [7] 0.148 | [8] 0.108

CC[C@H](/C=C/[C@@H](C)[C@H]1CC[C@H]2[C@@H]3CCC4=CC(=O)CC[C@]4(C)[C@H]3CC[C@]12C)C(C)C
inactive: [1] 0.0678 | [2] 0.0569 | [3] 0.0668 | [4] -0.0817

COC(=O)[C@H]1[C@H]2C[C@H]3c4[nH]c5cc(OC)ccc5c4CCN3C[C@H]2C[C@@H](OC(=O)c2cc(OC)c(OC)c(OC)c2)[C@@H]1OC
inactive: [1] 0.121 | [2] 0.17 | [3] 0.195 | [4] 0.313

COc1ccc2c(c1)[C@@]1(C)CCC(=O)C[C@H]1CC2
inactive: [1] 0.0614 | [2] 0.0537 | [3] 0.105 | [4] 0.0269

Clc1ccc(C(c2ccc(Cl)cc2)n2cc[n+](CC(OCc3ccc(Cl)cc3Cl)c3ccc(Cl)cc3Cl)c2)cc1 (stereo not given)
inactive: [5] 0.138 | [6] 0.0728 | [7] 0.0573 | [8] 0.0822

NCCCCCCNS(=O)(=O)c1cccc2c(Cl)cccc12
inactive: [1] 0.066 | [2] 0.0556 | [5] 0.156 | [6] 0.0625 | [3] 0.0432 | [4] 0.0443 | [7] 0.141 | [8] 0.102

NCCCCNS(=O)(=O)c1cccc2c(Cl)cccc12
active: [5] -0.151
inactive: [6] 0.0648 | [7] 0.0418 | [8] 0.0582

COc1ccccc1N1CCN(CCCCNS(=O)(=O)c2cccc3c(N(C)C)cccc23)CC1
inactive: [5] 0.171 | [6] 0.0777 | [7] 0.0423 | [8] 0.0929

O=C(Oc1cc(O)c2c(c1)O[C@H](c1cc(O)c(OC(=O)c3cc(O)c(O)c(O)c3)c3c(O)c(=O)cc(C4Oc5cc(O)cc(O)c5C[C@H]4O)cc13)[C@H](O)C2)c1cc(O)c(O)c(O)c1 (stereo not given in full)
inactive: [1] 0.0686 | [2] 0.0559 | [3] 0.0408 | [4] 0.0509

CC12CC[C@](C)(C(=O)O)CC1C1=CC(=O)[C@@H]3C4(C)CC[C@H](OC(=O)CCC(=O)O)C(C)(C)[C@@H]4CCC3(C)[C@]1(C)CC2 (stereo not given in full)
inactive: [1] 0.0741 | [2] -0.061 | [3] 0.0857 | [4] -0.0474

CC(=O)OC1CCC2(C)C(CCC3C2CCC2(C)C3CC3OC4(CCC(C)CO4)C(C)C32)C1 (stereo not given)
inactive: [1] 0.0872 | [2] 0.0698 | [3] 0.151 | [4] 0.0624

CC(=O)OC1CCC2(C)C(CCC3C2CC(=O)C2(C)C3CC3OC4(CCC(C)CO4)C(C)C32)C1 (stereo not given)
inactive: [1] 0.0619 | [2] 0.0314 | [3] 0.0226 | [4] 0.0969

COc1ccc(/C=C/C(=O)O)cc1O
inactive: [1] 0.0659 | [2] -0.0174 | [3] 0.0725 | [4] 0.0415

CCCCC(=O)O[C@H]1CC[C@H]2[C@@H]3CCc4cc(O)ccc4[C@H]3CC[C@]12C
inactive: [1] 0.0993 | [2] -0.0254 | [3] 0.16 | [4] 0.0807

CCC(=O)O[C@H]1CC[C@H]2[C@@H]3CCc4cc(O)ccc4[C@H]3CC[C@]12C
inactive: [1] 0.0933 | [2] 0.137 | [3] 0.162 | [4] 0.0928

C[C@]12CC[C@@H]3c4ccc(O)cc4CC[C@H]3[C@@H]1CC[C@@H]2OC(=O)CCC1CCCC1
active: [1] -0.302
inactive: [2] 0.00213 | [3] 0.197 | [4] 0.299

O=[N+]([O-])c1ccc(Oc2ccc(Br)cc2)c(C(O)[P+](=O)O)c1 (stereo not given)
inactive: 0.025 µM, library screen: screen1, EWS-FLI1 expression: high (no doxycycline) 0.0442 | 0.025 µM, library screen: screen1, EWS-FLI1 expression: low (doxycycline-induced shRNA knockdown) 0.0701 | [1] 0.235 | [2] 0.0171 | [4] -0.0253 | 25 µM, library screen: screen1, EWS-FLI1 expression: low (doxycycline-induced shRNA knockdown) -0.0834
active: [3] -0.289 | 25 µM, library screen: screen1, EWS-FLI1 expression: high (no doxycycline) -0.404

CS(=O)(=O)Nc1ccc([N+](=O)[O-])cc1Oc1ccccc1
inactive: [1] 0.147 | [2] 0.0914 | [5] 0.0788 | [6] -0.000657 | [3] 0.123 | [4] 0.11 | [7] 0.101 | [8] 0.0459
